Test results as given in PubChem BioAssay (EPA / NIEHS).
Inconclusive results are not listed. Calls of active or inactive are those of the source. Rule for the calls, unless noted: active = hit-call score of the fitted dose curve at least 0.9, where 1 is the maximum; inactive = score below 0.9.

What was measured:
[1] = BSK_LPS_PGE2: BioMAP Diversity Plus: LPS Assay for Prostaglandin E2 (PGE2) Biomarker Activity (AID 2283082); settings: primary human HUVEC with PBMC; actives raise or lower the signal;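 for AC50: secreted prostaglandin E2 measured by ELISA in LPS-stimulated co-culture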
Outline: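 ELISA read-out of PGE2 from human umbilical vein endothelial cells co-cultured with peripheral blood mononuclear cells under LPS, 24 h post-dose. Gain or loss of signal scored relative to DMSO baseline.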

[2] = read-out: Macrophage colony-stimulating factor (MCSF), CSF1 (gene 1435); assay: BSK_LPS_MCSF: BioMAP Diversity Plus: LPS Assay for Macrophage colony-stimulating factor (MCSF) Biomarker Activity (AID 2283083); settings: primary human HUVEC with PBMC; actives raise or lower the signal
Outline: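 Bidirectional fit versus DMSO of ELISA-measured M-CSF in co-cultured human umbilical vein endothelial cells and PBMC, sampled 24 h after dosing.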

[3] = read-out: Tissue Factor, F3 (gene 2152); assay: BSK_LPS_TissueFactor: BioMAP Diversity Plus: LPS Assay for Tissue Factor Biomarker Activity (AID 2283084); settings: primary human HUVEC with PBMC; actives raise or lower the signal
Outline: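 Read-out: CD142 ELISA, 24 h. System: LPS-driven human endothelial/PBMC co-culture. Analysis: up- or down-signal fitted against DMSO.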

[4] = read-out: Tumor necrosis factor (Homo sapiens) (UniProt P01375); assay: BSK_LPS_TNFa: BioMAP Diversity Plus: LPS Assay for Tumour Necrosis Factor alpha (TNFa) Biomarker Activity (AID 2283085); settings: primary human HUVEC with PBMC; actives raise or lower the signal;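 for AC50: TNFa protein level quantified by ELISA in the co-culture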
Outline: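 HUVEC/PBMC co-culture, LPS-stimulated; 24 h post-dose; TNFa by ELISA; gain or loss of signal fitted bidirectionally vs DMSO baseline.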

[5] = read-out: Vascular cell adhesion molecule 1 (VCAM1), VCAM1 (gene 7412); assay: BSK_LPS_VCAM1: BioMAP Diversity Plus: LPS Assay for Vascular cell adhesion molecule 1 (VCAM1) Biomarker Activity (AID 2283086); settings: primary human HUVEC with PBMC; actives raise or lower the signal
Outline: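 ELISA read-out of VCAM-1 at 24 h post-dosing in an LPS-driven HUVEC/PBMC primary human co-culture; gain or loss of signal fitted bidirectionally against DMSO baseline. Cytotoxicity tracked in parallel cultures by SRB total-protein staining.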

CD38, CD38 (gene 952) = assay: BSK_SAg_CD38: BioMAP Diversity Plus: SAg Assay for CD38 Biomarker Activity (AID 2283087); settings: primary human HUVEC with PBMC; actives raise or lower the signal
Outline: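 Measures CD38 on a human endothelial/PBMC co-culture driven by SEB and TSST-1, 24 h after compound exposure, using ELISA with fluorescence detection; DMSO defines baseline for bidirectional curve fitting.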

CD40, CD40 (gene 958) = assay: BSK_SAg_CD40: BioMAP Diversity Plus: SAg Assay for CD40 Biomarker Activity (AID 2283088); settings: primary human HUVEC with PBMC; actives raise or lower the signal
Outline: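 Endpoint derived by fitting increases or decreases versus DMSO controls. CD40 is detected by fluorescence ELISA in a human vascular co-culture of endothelium and PBMC at 24 h.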

CD69, CD69 (gene 969) = assay: BSK_SAg_CD69: BioMAP Diversity Plus: SAg Assay for CD69 Biomarker Activity (AID 2283089); settings: primary human HUVEC with PBMC; actives raise or lower the signal;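 for AC50: cell surface CD69 protein quantified by ELISA with fluorescence detection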
Outline: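 HUVEC co-cultured with PBMC were dosed with chemical, and CD69 was measured by ELISA with fluorescence read-out 24 h later. Bidirectional curve fitting used DMSO as negative control and activity baseline.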

[6] = read-out: Monocyte Chemoattractant Protein-1 (MCP1), CCL2 (gene 6347); assay: BSK_SAg_MCP1: BioMAP Diversity Plus: SAg Assay for Monocyte Chemoattractant Protein-1 (MCP1) Biomarker Activity (AID 2283090); settings: primary human HUVEC with PBMC; actives raise or lower the signal
Outline: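 Values derive from bidirectional fitting of ELISA-measured MCP1 against DMSO controls. Readings were taken 24 h after dosing human vascular endothelial cells co-cultured with peripheral blood mononuclear cells under superantigen stimulation.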

[7] = read-out: E-selectin (Homo sapiens) (UniProt P16581); assay: BSK_SAg_Eselectin: BioMAP Diversity Plus: SAg Assay for Eselectin Biomarker Activity (AID 2283091); settings: primary human HUVEC with PBMC; actives raise or lower the signal
Outline: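 Endpoint values derive from bidirectional fitting relative to DMSO, using ELISA-measured E-selectin in a human vascular co-culture (umbilical vein endothelium plus PBMC) sampled 24 h after dosing.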

[8] = BSK_SAg_PBMCCytotoxicity: PBMC Cytotoxicity Assessment in the BioMAP Diversity Plus: SAg Assay (AID 2283093); settings: primary human HUVEC with PBMC;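 note: PBMC viability measured as Alamar Blue reduction fluorescence at 546/580 nm; fitted both ways against DMSO so a hit may be loss or gain of signal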;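 for AC50: PBMC superantigen activated with SEB plus TSST-1 one hour after compound addition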
Outline: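 Alamar Blue reduction (6 h, 546/580 nm) reports PBMC cytotoxicity after 90 h superantigen activation (SEB, TSST-1; 20 ng/mL final each) with 1 h compound pre-treatment. Gain or loss of signal fitted versus DMSO.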

[9] = read-out: Interleukin-8 (IL8), CXCL8 (gene 3576); assay: BSK_SAg_IL8: BioMAP Diversity Plus: SAg Assay for Interleukin-8 (IL8) Biomarker Activity (AID 2283094); settings: primary human HUVEC with PBMC; actives raise or lower the signal
Outline: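 HUVEC/PBMC co-culture, 24 h post-dose; IL-8 by ELISA. Gain or loss of signal fitted bidirectionally vs DMSO baseline.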

[10] = BSK_SAg_Proliferation: Cell Proliferation Assessment in the BioMAP Diversity Plus: SAg Assay (AID 2283095); settings: primary human HUVEC with PBMC;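 note: relative cell number as total protein by SRB absorbance in sub-confluent culture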
Outline: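 HUVEC/PBMC co-culture, 96-well. TCA-fixed (10%), 0.1% SRB stain, A560 at 96 h. Protein content used as viability readout; bidirectional fitting vs DMSO control.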

[11] = BSK_SAg_SRB: Viability Assessment in the BioMAP Diversity Plus: SAg Assay (AID 2283096); settings: primary human HUVEC with PBMC;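 note: cells read one day after compound addition; hits may be either gain or loss of signal compared with DMSO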
Outline: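 This overt-cytotoxicity endpoint quantifies protein in human endothelial/PBMC co-cultures at 24 h using SRB absorbance (560 nm) after trichloroacetic acid fixation. Values reflect signal change from the DMSO negative control, fitted bidirectionally.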

[12] = target: human CYP2B6, CYP2B6 (gene 1555) (UniProt P20813); assay: NVS_ADME_hCYP2B6: NovaScreen (NVS) CYP450-related Enzyme Activity (ADME) Assay for human CYP2B6 (AID 2283101; active = hit-call score of the fitted dose curve at least 0.9, where 1 is the maximum)
Outline: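 Recombinant human CYP2B6 with fluorogenic substrate, read by fluorescence intensity 1 h after dosing. Primary screen in duplicate at 10 uM, actives followed in concentration series; signal loss relative to acetonitrile control.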

[13] = target: human CYP1A2, CYP1A2 (gene 1544) (UniProt P05177); assay: NVS_ADME_hCYP1A2: NovaScreen (NVS) CYP450-related Enzyme Activity (ADME) Assay for human CYP1A2 (AID 2283102; active = hit-call score of the fitted dose curve at least 0.9, where 1 is the maximum;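 for AC50: fluorescence from turnover of a fluorogenic substrate by recombinant insect-cell CYP1A2; potency for inhibition since loss of fluorescence marks reduced CYP1A2 activity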)
Outline: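 Inhibition scored as decrease in fluorescent product versus acetonitrile negative control. Enzyme: insect-cell recombinant human CYP1A2, substrate-specific, cell-free. Reading at 0.5 h; 10 uM duplicate initial screen with positive and negative controls on every plate.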

[14] = read-out: Monokine induced gamma interferon (MIG), CXCL9 (gene 4283); assay: BSK_SAg_MIG: BioMAP Diversity Plus: SAg Assay for Monokine induced gamma interferon (MIG) Biomarker Activity (AID 2283092); settings: primary human HUVEC with PBMC; actives raise or lower the signal
Outline: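 HUVEC plus human PBMC co-culture, chemicals dosed and MIG (CXCL9) quantified by ELISA at 24 h. Bidirectional curve fitting against DMSO as negative control and baseline, so both gain and loss of signal count as activity.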

[15] = target: human CYP1A1, CYP1A1 (gene 1543) (UniProt P04798); assay: NVS_ADME_hCYP1A1: NovaScreen (NVS) CYP450-related Enzyme Activity (ADME) Assay for human CYP1A1 (AID 2283100; active = hit-call score of the fitted dose curve at least 0.9, where 1 is the maximum)
Outline: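 Inhibition of recombinant CYP1A1 turnover was assessed fluorometrically in a biochemical format 1 h after compound exposure. Testing began at 10 uM in duplicate and progressed to concentration series reaching 20 uM, with on-plate positive and negative controls.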

Measured: AC50

Sequence of Tumor necrosis factor (Homo sapiens) (P01375 whole entry, looked up): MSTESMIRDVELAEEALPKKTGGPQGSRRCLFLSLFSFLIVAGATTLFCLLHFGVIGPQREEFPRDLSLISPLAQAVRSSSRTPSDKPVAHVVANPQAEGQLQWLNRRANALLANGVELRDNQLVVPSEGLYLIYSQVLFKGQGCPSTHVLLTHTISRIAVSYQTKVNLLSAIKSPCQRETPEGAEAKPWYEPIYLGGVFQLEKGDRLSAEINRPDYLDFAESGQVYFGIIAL
Sequence of E-selectin (Homo sapiens) (P16581 whole entry, looked up): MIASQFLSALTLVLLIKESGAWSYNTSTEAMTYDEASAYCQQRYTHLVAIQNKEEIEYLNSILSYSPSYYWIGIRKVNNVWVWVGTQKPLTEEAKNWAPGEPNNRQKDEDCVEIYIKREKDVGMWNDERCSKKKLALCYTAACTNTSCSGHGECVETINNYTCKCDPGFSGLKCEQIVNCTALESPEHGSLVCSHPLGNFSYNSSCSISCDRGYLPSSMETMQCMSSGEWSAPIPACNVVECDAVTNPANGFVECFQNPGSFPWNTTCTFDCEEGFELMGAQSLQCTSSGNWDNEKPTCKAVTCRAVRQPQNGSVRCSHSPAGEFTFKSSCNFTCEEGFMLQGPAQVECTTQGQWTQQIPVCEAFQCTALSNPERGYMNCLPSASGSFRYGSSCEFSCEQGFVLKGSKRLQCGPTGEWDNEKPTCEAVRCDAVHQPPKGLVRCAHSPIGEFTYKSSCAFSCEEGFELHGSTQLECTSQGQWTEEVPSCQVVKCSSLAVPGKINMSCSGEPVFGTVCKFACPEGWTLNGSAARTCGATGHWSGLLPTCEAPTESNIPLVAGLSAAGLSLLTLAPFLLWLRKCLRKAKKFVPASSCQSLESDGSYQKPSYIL
Sequence of human CYP2B6, CYP2B6 (gene 1555) (P20813 whole entry, looked up): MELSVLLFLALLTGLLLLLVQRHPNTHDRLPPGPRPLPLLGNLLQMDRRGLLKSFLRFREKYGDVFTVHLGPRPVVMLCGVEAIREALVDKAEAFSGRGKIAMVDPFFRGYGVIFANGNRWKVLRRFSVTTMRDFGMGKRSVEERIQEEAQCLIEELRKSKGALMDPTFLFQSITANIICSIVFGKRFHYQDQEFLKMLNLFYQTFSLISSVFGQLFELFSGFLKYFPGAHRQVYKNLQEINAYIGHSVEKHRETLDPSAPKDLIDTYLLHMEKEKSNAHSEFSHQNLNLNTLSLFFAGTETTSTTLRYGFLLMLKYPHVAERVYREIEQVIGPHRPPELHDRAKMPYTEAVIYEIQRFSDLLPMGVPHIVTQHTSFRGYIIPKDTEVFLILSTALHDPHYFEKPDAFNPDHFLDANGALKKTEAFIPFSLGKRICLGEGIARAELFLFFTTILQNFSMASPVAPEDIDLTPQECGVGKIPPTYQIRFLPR
Sequence of human CYP1A2, CYP1A2 (gene 1544) (P05177 whole entry, looked up): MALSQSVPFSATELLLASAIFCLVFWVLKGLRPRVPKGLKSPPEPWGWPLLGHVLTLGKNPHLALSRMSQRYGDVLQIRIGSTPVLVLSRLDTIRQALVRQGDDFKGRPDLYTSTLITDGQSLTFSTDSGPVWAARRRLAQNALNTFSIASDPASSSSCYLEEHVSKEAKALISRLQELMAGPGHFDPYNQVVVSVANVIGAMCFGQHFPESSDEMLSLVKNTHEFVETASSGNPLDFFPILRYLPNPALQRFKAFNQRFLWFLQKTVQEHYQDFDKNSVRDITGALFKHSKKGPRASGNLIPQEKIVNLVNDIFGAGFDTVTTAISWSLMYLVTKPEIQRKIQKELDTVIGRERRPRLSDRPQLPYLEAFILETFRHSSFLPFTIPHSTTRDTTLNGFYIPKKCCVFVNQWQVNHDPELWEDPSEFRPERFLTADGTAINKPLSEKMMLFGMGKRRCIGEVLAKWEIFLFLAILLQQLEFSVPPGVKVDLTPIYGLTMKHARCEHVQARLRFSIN
Sequence of human CYP1A1, CYP1A1 (gene 1543) (P04798 whole entry, looked up): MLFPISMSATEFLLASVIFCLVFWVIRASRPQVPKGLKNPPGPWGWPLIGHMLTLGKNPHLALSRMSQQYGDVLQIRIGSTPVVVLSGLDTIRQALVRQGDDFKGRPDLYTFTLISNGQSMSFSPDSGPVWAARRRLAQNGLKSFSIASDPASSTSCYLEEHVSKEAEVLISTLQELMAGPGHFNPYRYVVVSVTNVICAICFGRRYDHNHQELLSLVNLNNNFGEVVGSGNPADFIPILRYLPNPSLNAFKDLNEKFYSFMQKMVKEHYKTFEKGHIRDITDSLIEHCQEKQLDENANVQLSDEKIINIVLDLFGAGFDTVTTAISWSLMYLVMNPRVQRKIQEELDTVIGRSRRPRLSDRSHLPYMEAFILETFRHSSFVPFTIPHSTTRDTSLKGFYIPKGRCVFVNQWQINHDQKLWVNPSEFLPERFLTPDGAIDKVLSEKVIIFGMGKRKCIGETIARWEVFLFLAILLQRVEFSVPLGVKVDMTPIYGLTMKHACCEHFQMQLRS

C=CCOC(=O)c1ccccc1C(=O)OCC=C
active: [12] 7.79 µM | [13] 3.03 µM
not listed: [14] | [15]
inactive: all other assays above

CCCCCCCCCCCC(=O)OC
active: [8] 20 µM
not listed: [11] | [12] | [13] | [15]
inactive: all other assays above

CCCCCCCCCCCCCO
inactive: [1] | [2] | [3] | [4] | CD69, CD69 (gene 969) | [10]
active: [5] 34.7 µM | CD38, CD38 (gene 952) 31.1 µM | CD40, CD40 (gene 958) 29.8 µM | [6] 31.5 µM | [7] 36.4 µM | [8] 33.2 µM | [9] 38 µM

CC(=O)C(C)=CC1C(C)=CCCC1(C)C (stereo not given)
not listed: [12] | [13] | [14] | [15]
inactive: all other assays above

COC(=O)c1ccc(O)cc1
active: [1] 1.34 µM
not listed: [9] | [11] | [12] | [13] | [15]
inactive: all other assays above

CCc1c(C(=O)NN2CCCCC2)nn(-c2ccc(Cl)cc2Cl)c1-c1ccc(Br)cc1
active: [1] 15.3 µM | [2] 20 µM | [5] 6.19 µM | CD38, CD38 (gene 952) 11.5 µM | CD40, CD40 (gene 958) 12.2 µM | CD69, CD69 (gene 969) 10.3 µM | [6] 8.24 µM | [7] 12.3 µM | [14] 9.99 µM | [8] 11.8 µM | [9] 7.03 µM | [10] 7.06 µM | [11] 8.32 µM
inactive: [3] | [4]

NCC1(Cc2noc(=O)[nH]2)CCCCC1
not listed: [9] | [12] | [13] | [14] | [15]
inactive: all other assays above

CCOc1ccc2c(c1)C(C)=CC(C)(C)N2
active: [1] 4.6 µM | [4] 3.97 µM | [8] 10.1 µM | [10] 24.8 µM | [12] 11.6 µM
not listed: [9]
inactive: all other assays above
